Experimental data: the supplement of paper PMC6555819

Key:
Test in all cases: PBM binding z-score (relative to random genomic background probes); higher = stronger binding; sequences stand for … in GC…GCGATTGACAGCGTAGAATGAAGG
[1] = system: FXR:RXRa (NR concentration 270 nM, RXRa partner concentration 90 nM)
How it was run: (§1)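 Regression normalization was applied to scanned fluorescence from custom Agilent 4×180K protein-binding microarrays. Before scanning, arrays were incubated 1 h with ligand-free nuclear receptor dimers, and binding was detected with antibodies against each partner (one per run). Binding z-scores use the random background probes as reference.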

[2] = system: LXRa:RXRa (NR concentration 270 nM, RXRa partner concentration 90 nM)
How it was run: as §1

[3] = system: LXRa homodimer (NR concentration 270 nM)
How it was run: as §1

[4] = system: LXRb:RXRa (NR concentration 270 nM, RXRa partner concentration 90 nM)
How it was run: as §1

[5] = system: LXRb homodimer (NR concentration 270 nM)
How it was run: as §1

[6] = system: PPARa:RXRa (NR concentration 270 nM, RXRa partner concentration 90 nM)
How it was run: as §1

[7] = system: PPARg:RXRa (NR concentration 180 nM, RXRa partner concentration 90 nM)
How it was run: as §1

[8] = system: PPARg:RXRa 270nM:90nM, anti-RXR (NR concentration 270 nM, RXRa partner concentration 90 nM)
How it was run: as §1

[9] = system: PPARg:RXRa 30nM:10nM, anti-RXR (NR concentration 30 nM, RXRa partner concentration 10 nM)
How it was run: as §1

[10] = system: PPARg:RXRa 90nM:30nM, anti-RXR (NR concentration 90 nM, RXRa partner concentration 30 nM)
How it was run: as §1

[11] = system: PPARg:RXRa DBDmut IVT, anti-RXR (DBD mutation: RXRa K156A/R161A, NR concentration 270 nM, RXRa partner concentration 90 nM)
How it was run: as §1

[12] = system: PPARg:RXRa IVT, anti-PPARg (NR concentration 270 nM, RXRa partner concentration 90 nM)
How it was run: as §1

[13] = system: PPARg DBDmut:RXRa IVT, anti-PPARg (DBD mutation: PPARg1 K132A/R137A, NR concentration 270 nM, RXRa partner concentration 90 nM)
How it was run: as §1

[14] = system: PPARg DBDmut IVT, anti-PPARg (DBD mutation: PPARg1 K132A/R137A, NR concentration 270 nM)
How it was run: as §1

[15] = system: PPARg homodimer (NR concentration 180 nM)
How it was run: as §1

[16] = system: PXR:RXRa (NR concentration 270 nM, RXRa partner concentration 90 nM)
How it was run: as §1

[17] = system: PXR homodimer (NR concentration 270 nM)
How it was run: as §1

[18] = system: RARa:RXR (NR concentration 270 nM, RXRa partner concentration 90 nM)
How it was run: as §1

[19] = system: RARa homodimer (NR concentration 270 nM)
How it was run: as §1

[20] = system: RARb:RXRa (NR concentration 270 nM, RXRa partner concentration 90 nM)
How it was run: as §1

Sequence | PBM binding z-score [1] | PBM binding z-score [2] | PBM binding z-score [3] | PBM binding z-score [4] | PBM binding z-score [5] | PBM binding z-score [6] | PBM binding z-score [7] | PBM binding z-score [8] | PBM binding z-score [9] | PBM binding z-score [10] | PBM binding z-score [11] | PBM binding z-score [12] | PBM binding z-score [13] | PBM binding z-score [14] | PBM binding z-score [15] | PBM binding z-score [16] | PBM binding z-score [17] | PBM binding z-score [18] | PBM binding z-score [19] | PBM binding z-score [20]
TCTTGTAGAACAATAGAGGTTAAGAAAGTGCGCT | 0.656 | 2.99 | 0.526 | 1.58 | -0.26 | 1.92 | 0.287 | 1.7 | 2.64 | 2.2 | 1.83 | 1.45 | 0.641 | 0.472 | -0.0635 | 3.16 | 0.538 | 1.69 | 0.27 | 0.777
CGAACTAGATCATCCAGGACAGTGAATACATTGA | 0.155 | -0.152 | 0.195 | -0.18 | 0.286 | -0.169 | 0.554 | -0.19 | 0.138 | -0.219 | 2.02 | 1.22 | 0.762 | 0.684 | 0.315 | -0.222 | 0.306 | 0.105 | 1.19 | -0.2
ATACCAAGGTGATCGTGCGGTCGTTGATACTAAC | 0.823 | 0.293 | 0.286 | -0.0591 | -0.308 | 0.0191 | 0.122 | 0.0521 | -0.564 | -0.232 | 0.367 | 0.959 | -0.0975 | -0.386 | -0.0029 | 0.16 | 0.0689 | -0.0765 | 0.173 | 0.748
CGACCTAGGTCATTGACAGGACAGTGAATAGTAA | 5.8 | 4.01 | 0.717 | 2.75 | 0.226 | 4.18 | 3.67 | 3.24 | 0.782 | 2.01 | 3.78 | 3.8 | 0.789 | 0.214 | 2.3 | 1.99 | -0.114 | 3.08 | 0.169 | 3.9
CAAACTAGGTCGAGAGGTCAAAGTCCGCTTCCCG | 5.34 | 5.53 | 4.87 | 4.61 | 1.17 | 5.6 | 6.98 | 6.37 | 4.44 | 6.54 | 5.89 | 6.2 | 0.871 | -0.159 | 2.68 | 5.25 | 1.9 | 5.44 | 1.21 | 4.24
ATACCAAGGTGATCGTGAGGTAGTTGATACTAAC | 0.206 | -0.121 | -0.314 | -0.148 | -0.349 | 0.00448 | 0.267 | -0.218 | -0.0247 | -0.173 | 0.454 | 0.993 | 1.09 | 0.92 | -0.0605 | -0.117 | 0.172 | -0.156 | 0.171 | 0.566
ACAGATAGGTGATGAAGGTAACTCAGGCTATCAT | -0.192 | -0.132 | -0.27 | -0.29 | -0.768 | 0.548 | 0.643 | 0.541 | 0.412 | 0.624 | 0.825 | 0.996 | 0.38 | 0.000268 | 0.111 | 0.00334 | -0.296 | 0.286 | 0.188 | 0.11
TCATATAGGTAAAAGTTGAAAGTCGGTGTGGTAA | 1.54 | 1.21 | 0.41 | 1.21 | -0.0163 | 4.24 | 7.51 | 7.35 | 7.31 | 8.17 | 4.15 | 3.58 | 0.876 | 1.75 | 1.63 | 0.929 | 0.491 | 1.56 | 1.48 | 1.04
ATATGTAGGTTATCCGGTCATTCAGTTTGCGCAT | 1.83 | 2.69 | 4.12 | 1.78 | 1.15 | 3.71 | 5.51 | 5.16 | 2.68 | 4.49 | 7.35 | 6.98 | 1.53 | 1.86 | 0.982 | 1.65 | 1.86 | 1.65 | 0.474 | 2.19
AGAATGAGGTTATTAAGACCAGGGAATTGCGGTC | 1.7 | 1.52 | -0.287 | 1.09 | -0.232 | 2.8 | 1.57 | 1.93 | 0.533 | 1.05 | 2.67 | 2.43 | 1.16 | 0.232 | 0.709 | 1.02 | -0.304 | 1.49 | -0.0801 | 1.38
TCTATTAGTTGATTAGGGCCACCGAAACAGCGGA | 0.951 | 0.434 | 0.125 | 0.653 | 0.614 | 0.786 | -0.0833 | 1.9 | 3.63 | 2.7 | 1.82 | 0.608 | 0.893 | 0.609 | 0.28 | 0.517 | 0.469 | 0.615 | 1.05 | 0.596
AGAACGAGGGCACGCTGAGTTGATAACAGAGTAG | 0.997 | 0.505 | -0.474 | 0.399 | -0.662 | 2.29 | 2.11 | 1.82 | 0.679 | 1.14 | 4.19 | 3.68 | 0.246 | 0.187 | 0.159 | 1.33 | 0.018 | 0.895 | -0.194 | 2.4
TCAATGAGGTTATAAGATCAGGGAACGTTGCAAA | 1.62 | 1.48 | -0.0675 | 1.39 | -0.169 | 2.7 | 1.07 | 2.15 | 2.81 | 2.66 | 2.23 | 0.886 | -0.23 | 0.398 | 0.29 | 0.939 | -0.134 | 1.47 | 0.789 | 1.31
AGTCAAAGTTCACTACGTAACGTAAGATTCAGCT | 5.22 | 4.81 | 2.75 | 3.23 | 1.32 | 3.94 | 5.52 | 5.28 | 2.81 | 4.64 | 0.373 | 1.98 | 1.52 | 1.04 | 1.69 | 3.72 | 2.5 | 2.71 | 1.15 | 4.47
